Compound activity (PubChem)
Shown are actives, neighbours in structure and some others; about 4.2% of the full set was active somewhere.
esBAF inh = Bmi1 luciferase reporter increase in mESCs, primary screen, esBAF inhibitor project, mouse ES cells, Bmi1 luciferase knock-in, single point. 24 h; 100% = twice the neutral-well signal. reporter increase, % at 12.5 µM. actives 2% (n = 350,000); in the data active = activation above about 40%; inconclusive = no clear call, values can overlap the other calls;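 also: a rise in the Bmi1 reporter signal indicates esBAF inhibition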
Wnt act = Wnt/beta-catenin pathway activators, primary screen, cell-based, plate reader, single point | activation, % at 9.35 µM | AID 743398, 2014 | actives 1.2% (n = 300,000) | Wnt/beta-catenin reporter cell assay, activator; in the data active = activation above about 30%, passing the limit was not always enough; inconclusive = no clear call, values can overlap the other calls
DAX1 inh = DAX1 (NR0B1) inhibitors on StAR promoter, primary screen, cell-based, luminescence, SF-1 (NR5A1), full-length DAX-1. HEK293T StAR-luciferase reporter, SF-1/DAX-1 repression relief. inhibition, % at 6.8 µM. actives 1.1% (n = 370,000);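 active = inhibition above the mean over all tested compounds plus 3 SD, cut at about 3.6% in these data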;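 also: higher inhibition means more luminescence from relief of DAX-1 repression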
hcDAF-12 act = H. contortus DAF-12 nuclear receptor activators, primary screen, cell-based, luminescence, HEK293, lit1-tk-luc reporter | HEK293 hcDAF-12 lit1-tk-luc reporter; 0% DMSO, 100% Δ7-dafachronic acid | activation, % at 6.8 µM | actives 1.4% (n = 370,000) | AID 652067, 2013;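 active = activation above the mean of all tested compounds plus 3 SD, cut at about 5.5% in these data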
ssDAF12 agonist = S. stercoralis DAF-12 nuclear receptor activators, primary screen, cell-based, luminescence, HEK293, GRIP1 co-expression, lit1-tk-luc. activation, % at 6.8 µM. Nuclear hormone receptor DAF-12 (Strongyloides stercoralis). actives 1% (n = 370,000). AID 652126, 2013. HEK293 ssDAF-12/GRIP1 lit1-tk-luc reporter; % of 3 µM dafachronic acid response;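 active = activation above the mean over all tested compounds plus 3 SD, cut at about 0.9% in these data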
hgDAF-12 ag = H. glycines DAF-12 receptor agonists, primary screen, cell-based, luminescence, HEK293, GAL4 fusion, UAS-luciferase. AID 687014, 2013. HEK293 GAL4-hgDAF12 UAS-luciferase reporter, agonist luminescence; normalized to butyrate control. actives 1.8% (n = 370,000). activation, % at 6.8 µM. Nuclear hormone receptor DAF-12 (Heterodera glycines), GAL4 fusion;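 active = activation above a cutoff set at the mean of all screened compounds plus 3 SD, cut at about 10% in these data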
Numbers stand for hits; n = inactive; u = inconclusive; x = no result given.

SMILES	esBAF inh	Wnt act	DAX1 inh	hcDAF-12 act	ssDAF12 agonist	hgDAF-12 ag
Cc1nc2ccc(NC(=O)N(C(C)C)C(C)C)cc2s1	44.4	x	n	n	n	n
COc1ccc(-c2noc(Cc3cccs3)n2)cc1	55	n	n	n	n	n
C/C(=C\C(=O)c1ccccc1)Nc1ccc(O)cc1	n	x	n	n	1.1	n
Cc1ccc(-c2noc(-c3ccccc3C(=O)N3CCN(C)CC3)n2)cc1	64	n	n	6.6	n	n
Cn1c(O)c(/C=N/NC(=O)c2cc3ccccc3cc2O)c2ccccc21	46.9	n	n	n	n	n
Cc1ccc(C(=O)NC(=S)NCC2CCCO2)cc1Br (stereo not given)	x	n	n	5.7	n	n
Cc1nnc(SCc2c(Cl)cccc2Cl)s1	55.2	n	n	n	n	n
C/C(=N\NC(=O)c1ccc2c(c1)OCO2)c1ccc(NS(C)(=O)=O)cc1	51	n	n	n	n	n
C[C@H](CO)N1C[C@H](C)[C@@H](CN(C)C(=O)NC2CCCCC2)OCCCC[C@H](C)Oc2ccc(NS(=O)(=O)c3cccs3)cc2C1=O	n	x	x	x	x	x
O=C(O)c1ccc(C=NNC(=O)c2ccccc2NS(=O)(=O)c2cccs2)cc1	n	n	3.7	n	n	n
C[C@H]1CN([C@@H](C)CO)C(=O)c2cc(NS(C)(=O)=O)ccc2O[C@H]1CN(C)Cc1ccc(C(=O)O)cc1	n	x	x	x	x	x
CO[C@@H]1CN(C)C(=O)c2ccc(NC(=O)C3CCOCC3)cc2OC[C@H](C)NC[C@@H]1C	n	x	x	x	x	x
CC1CCN(c2nc3ccc(C(=O)N4CCN(Cc5ccccc5)CC4)cc3s2)CC1	93.7	n	n	n	n	n
COC(=O)N=Nc1c(O)[nH]c2ccc(Br)cc12	n	53	n	n	n	n
Cn1cnc(CCNC(=O)C[C@H]2CC[C@@H]3[C@H](COC[C@H](O)CN3C(=O)Nc3ccccc3)O2)c1	n	x	x	x	x	x
Cc1csc(NC(=O)CSc2nnc(-c3ccccc3)o2)n1	n	n	4.3	5.7	n	n
CN(C)c1oc(-c2ccc(OCc3ccc(Cl)cc3)cc2)nc1C#N	n	n	n	n	n	n
O=C(/C=C/Nc1ccc(F)c(Cl)c1)c1ccccc1	n	n	n	6.3	n	n
C[C@@H]1CCCCO[C@@H](CN(C)Cc2ccc(C(=O)O)cc2)[C@H](C)CN([C@@H](C)CO)C(=O)c2cc(NS(=O)(=O)c3cn(C)cn3)ccc2O1	n	x	x	x	x	x
COc1ccc(NC(=O)/C(=C\c2ccc3c(c2)OCO3)NC(C)=O)cc1	x	47	n	n	n	n
CC(NC(=O)CCC(=O)NC(C)c1ccccc1)c1ccccc1 (stereo not given)	n	n	n	n	n	n
CC(C)NC(=O)N(C)C[C@H]1Oc2ncc(C#CC3CCCC3)cc2C(=O)N([C@@H](C)CO)C[C@@H]1C	n	x	x	x	x	x
COC(=O)c1ccc2nc(C3CCCCC3)c(Cc3ccccc3)n2c1	n	n	n	5.9	n	n
Cc1cc(NC(=O)CSc2ccccn2)cc(NC(=O)CSc2ccccn2)c1	n	n	n	n	n	n
Nc1nc2ccccc2n1S(=O)(=O)c1ccc(Cl)cc1	n	n	4.2	n	n	n
SMILES	esBAF inh	Wnt act	DAX1 inh	hcDAF-12 act	ssDAF12 agonist	hgDAF-12 ag
C[C@@H]1CN([C@@H](C)CO)C(=O)c2cc(-c3cccnc3)cnc2O[C@@H]1CN(C)C(=O)Cc1cccnc1	n	x	x	x	x	x
CC(=O)N/C(N)=N/c1nc2cc([N+](=O)[O-])ccc2o1	x	n	n	n	n	n
Cc1ccc(S(=O)(=O)Nc2ccc3c(c2)C(=O)N([C@@H](C)CO)C[C@@H](C)[C@@H](CN(C)C(=O)CCC(F)(F)F)OCCCC[C@@H](C)O3)cc1	n	x	x	x	x	x
COc1ccc2c(c1)-c1nc(NC(=O)c3ccco3)sc1CC2	x	64	n	n	n	n
c1ccc(-c2noc(COc3ccc4c(c3)OCO4)n2)cc1	63	x	n	n	n	n
CCC(=O)N1CCCCN2[C@H](CO)[C@H](c3ccc(C#Cc4ccccc4F)cc3)[C@@H]2C1	n	x	x	x	x	x
COc1cc(/C=N/NC(=O)c2cc3ccccc3cc2O)ccc1OCCN1CCCCC1	n	n	n	n	n	n
C[C@@H]1CN([C@@H](C)CO)C(=O)c2cc(NC(=O)c3ccncc3)ccc2O[C@H]1CN(C)Cc1ccc(C(F)(F)F)cc1	n	x	x	x	x	x
COc1cccc(NC(=O)N[C@H]2C=C[C@@H](CC(=O)Nc3ccccc3)O[C@@H]2CO)c1	n	x	x	x	x	x
O=C(C[C@H]1C=C[C@@H](NC(=O)Nc2ccc(F)cc2)[C@H](CO)O1)NCc1cccc(F)c1	n	x	x	x	x	x
CCCNC(=O)C[C@H]1CC[C@@H]2[C@@H](COc3ccc(NC(=O)c4cccc(Cl)c4)cc3C(=O)N2C)O1	n	x	x	x	x	x
COC(=O)c1ccccc1NC(=O)c1ccnn1C	x	n	n	n	11	n
Cc1cccc(N=C2NC(=O)/C(=C/c3cccn3C)S2)c1	x	n	n	n	n	n
Cc1ccccc1Nc1nc(N)nc(CSc2nnnn2C)n1	56	n	n	n	n	n
Oc1cccc(C2c3[nH]c4ccccc4c3CCN2Cc2ccc3c(c2)CCO3)c1 (stereo not given)	x	n	n	n	n	n
COc1ccccc1NC(=O)C(=O)N/N=C/c1cccs1	76	n	n	6.2	n	n
COc1ccc(-c2oc3ccccc3c(=O)c2OCC(=O)O)cc1	n	n	n	n	n	n
CCN(CC)C(NC(=O)Cc1ccccc1)C(Cl)(Cl)Cl (stereo not given)	n	39.6	n	n	n	n
CCC(=O)N(C)C[C@H]1Oc2ncc(-c3ccccc3OC)cc2C(=O)N([C@H](C)CO)C[C@@H]1C	n	x	x	x	x	x
COc1ccc(S(=O)(=O)n2ccc(-c3cnc(-c4ccccc4)s3)n2)cc1	n	40.6	n	n	n	n
Cc1ccnc(NC(=O)CCC(=O)c2cccs2)c1	n	n	4.0	n	n	n
O=c1[nH]nc(Cc2ccc(-c3ccccc3Cl)o2)c2ccccc12	n	n	n	n	1.4	n
CCCN(Cc1ccc(C)cc1)C(=O)c1ccc(CNS(=O)(=O)c2ccc(C(C)=O)cc2)cc1	62	n	n	n	n	n
CCN(c1ccccc1)S(=O)(=O)c1ccc(C(=O)Nc2nnc(C3CC3)o2)cc1	x	n	n	n	n	n
CN(C)CCCN(C(=O)c1cc(-c2cccs2)nc2ccccc12)c1nc2c(F)cccc2s1	n	n	4.1	n	n	n
OCCNC(=S)NCCc1ccccc1	x	x	n	n	n	n
CCn1nnc(NC(=O)c2ccccc2Br)n1	n	x	n	n	1.0	n
